Measured values published in ChEMBL document CHEMBL3988442, “University of Dundee, Small-Polar-MMV Screening Library” (2021).
The whole screen tested about 48,000 compounds, of which about 13,000 (27%) showed an effect of 50% or more. Some of the results follow.

What follows are compounds tested on Wolbachia pipientis (assay: Anti-Wolbachia Cell-Based Screen). Conditions: 5 µM.
Format: functional
Parameters: scale not given: in the data most compounds retested in dose-response had high values

Structure (SMILES)	Percent Effect [%]
CNc1nc(N2CCN(Cc3ccsc3)C(CCO)C2)nc2c1CCC2 (stereo not given)	-11.96
C[C@@H](NC(=O)c1cnccn1)c1c(-c2ccc(F)cc2)noc1C(=O)O	0.3029
CN(Cc1cc(Br)c2c(c1)OCO2)Cc1cscn1	2.814
CCOc1ccc(CN2C(=O)CC(C)(C(C)C)C2=O)nc1 (stereo not given)	-23.31
CCn1nc(C)c(CNC(=O)NCC(C)(O)c2ccc(C)o2)c1C (stereo not given)	57.07
Cc1nc(CNCc2ccc(N3CCN(C)CC3)nc2)cs1	-1.26
Cc1ccccc1C(=O)NCCC(=O)NS(=O)(=O)c1cccnc1	-14.99
Fc1ccc(C2CN(CCc3ccncc3)CCO2)cc1 (stereo not given)	89.73
CCOc1ccc(CCCC(=O)N2CCC(C(=O)NC)C2)cc1C (stereo not given)	83.39
O=C(CN1CCCC(c2ccn[nH]2)C1)Nc1nncs1 (stereo not given)	12
O=C(NC1CC1)N1Cc2[nH]nc(COCC3CC3)c2C1	-7.793
CCC(O)CN(CC(=O)NC(=O)NC1CC1)c1ccccc1 (stereo not given)	-6.258
COc1ccc(NC(=O)CSc2nncn2-n2cccc2)c(OC)c1	89.78
Cc1noc(C)c1CN(C)C(=O)C1CCCCN1CC(C)C (stereo not given)	0.6295
Cc1cc2c(c(-c3cncc(C(=O)N4CCCC4)n3)c1)OC(CN)C2 (stereo not given)	3.308
CCNC(=O)NC(=O)C(C)Nc1ccccc1OCCOC (stereo not given)	1.487
O=C(CC1=CCCCC1)Nc1ccc(CN2C(=O)CCC2=O)cc1	-15.48
Cc1ccc(-c2nc(CN3CCOC(c4ccccc4)C3)cs2)o1 (stereo not given)	7.737
CCc1nccn1CCNC1CCN(c2nc3ccc(Cl)cc3s2)CC1	-30.49
CCCNC(=O)c1ccc(-c2ccco2)[nH]c1=O	7.034
Nc1nccc(C2CCN(CCO)C2)n1 (stereo not given)	113.7
CCCc1noc(CN(C)C(=O)C2COc3ccccc3C2)n1 (stereo not given)	-0.2082
Cc1cc(NC(=O)CN2CCCC2c2noc(C(C)C)n2)n(C)n1 (stereo not given)	-5.63
CC(C)c1nc(C(=O)NCCn2ccnc2)nn1-c1cccc(F)c1	0.4969
CN1CCN(c2ccc(C(=O)N3CCCC(c4ncc[nH]4)C3)cc2)CC1 (stereo not given)	-9.853

Structure (SMILES)	Percent Effect [%]
N#CC1(C(=O)N2C[C@H]3CC[C@@H]2CN(Cc2ccncc2)C3)CCOCC1	-3.393
Cc1cccc(C(=O)N2CCc3c(CN(C)C)nn(C)c3C2)n1	94.16
O=C(c1ccco1)N1CC[C@@H]2[C@H]1CCC(=O)N2c1ccccc1	9.276
CCCC(Nc1nc(COCC)nc2c1CCNCC2)c1nccn1C (stereo not given)	3.628
c1nc2c(c(C3CC3)n1)CCN(Cc1ccoc1)CC2	-6.028
Cn1cnc2c1CCN(c1ccnc(-c3ccccc3)n1)C2	-10.53
c1cnn(CCNCc2nnc(C3CC3)o2)c1	-6.862
COc1cc2c(cc1OC)S(=O)(=O)N(Cc1cnn(C)c1)C2=O	-5.179
Cc1noc(C)c1CCC(=O)N[C@@H]1CC[C@@H](Oc2cccnc2)[C@@H]1O	106.7
NC(=O)C1CCN(S(=O)(=O)c2cnn(-c3ccccc3)c2)CC1	-7.83
CC(C)c1cc(CN(C)C(=O)CN2CCNC2=O)no1	133
Nc1cc2c(nn1)CCN(C(=O)c1cccc3c1OCCO3)C2	2.04
COc1ccc(CC2(C(=O)O)CCN(c3nc(C)ncc3C)CC2)cc1	-10.05
Cc1ccc(N2CCC3(CC2)CCN(C2CCOCC2)CC3)nn1.O=C(O)C(F)(F)F	-17.16
CC(=O)NCc1nc(CC(C)C)nn1-c1cccc(C)c1	-6.896
CC(C)c1nc2n(n1)CC(NCCc1cccs1)CC2 (stereo not given)	0.7675
Cn1ccc2cc(C(=O)N3CCOCC3)ccc21	-3.73
Cc1nc(NC(=O)CN2CCc3c(nc(C(C)C)n3C)C2)sc1C	-4.598
CC(C)N1CCC(Cc2cncc(-c3cccc(C(=O)O)c3)n2)C1 (stereo not given)	113.7
O=C(NCC1CC1)C1CCC2(CN(C(=O)c3ccno3)C2)O1 (stereo not given)	-9.78
COCCN(C)C[C@@H]1CN(c2nc(C)cc(C)n2)C[C@@H]1CO	106.7
CNC(=O)CN1CCOCC2(CCCN(Cc3ccsc3)C2)C1.O=C(O)C(F)(F)F.O=C(O)C(F)(F)F (stereo not given)	99.42
CCCc1cc(C(=O)N(Cc2cccnc2)C2CCCCC2)[nH]n1	21.65
c1cncc(-c2cccc(-c3ccn(CCN4CCCCC4)n3)c2)c1	18.24
CC(=O)N1[C@H](Cn2cncn2)C[C@@H]2CN(c3ncc(F)cn3)CC[C@@H]21.O=C(O)C(F)(F)F	-4.782

Structure (SMILES)	Percent Effect [%]
Cn1nnc(C2(NC(=O)c3ccccc3)CCCC2)n1	-16.42
CNC(=O)NCC(=O)N(C)C(c1ccc(Cl)cc1)c1cccnc1 (stereo not given)	108.8
CN1CC2(CCN(C(=O)c3coc4c3C(=O)CCC4)C2)OC1=O (stereo not given)	-2.236
Cc1nn(C)c(C)c1NC(=O)CN1CCc2c(nc(C(C)C)n2C)C1	-19.45
CC(C)(C)NC(=O)C1CSCN1S(=O)(=O)c1ccccc1F (stereo not given)	-0.6778
COCCn1c2c(ccc1=O)CCN(C(=O)Cc1ccsc1)CC2	97.29
CCc1noc(C(C)N2CCC(N3CCCC3)CC2)n1 (stereo not given)	-6.719
O=C(c1cc[nH]n1)N(Cc1ccccc1)CC1CCC1	-1.584
CCc1nc2n(n1)CC(NCCc1cccs1)CC2 (stereo not given)	-19.61
CC(C)(CNC(=O)Nc1cccc(-c2nccs2)c1)C(N)=O	2.635
COc1cccc(S(=O)(=O)CCN2CCN(CC(F)F)CC2)c1	1.442
CCOCc1ncn2c1CN(C(=O)Nc1cccc(F)c1)CC2	101.4
COCCC1(C(=O)O)CCCN(Cc2cc3c(cc2C)OCO3)C1 (stereo not given)	0.3642
CN(C)[C@@H]1CCN(S(=O)(=O)c2cn(C)cn2)[C@H]1Cc1cccnc1.O=C(O)C(F)(F)F.O=C(O)C(F)(F)F.O=C(O)C(F)(F)F	0.7375
CCc1c(C)nn(C)c1NC(=O)N1CCCOC(Cn2cccn2)C1 (stereo not given)	-2.471
CCCc1nc(CN2CCOC(Cn3cncn3)C2)cs1 (stereo not given)	112.9
Cc1cc(NC(=O)NCC(c2ccccc2)N2CCOCC2)n(C)n1 (stereo not given)	108.2
CC(C)N(C)Cc1ncn2c1CN(CC(=O)N(C)C)CCC2	-4.555
CN(C)C(=O)Cn1c2c(ccc1=O)CC(NCc1ccoc1)CC2.O=C(O)C(F)(F)F (stereo not given)	-9.512
CCCc1noc(CCC(=O)N2CCN(C)CC2c2ccccc2)n1 (stereo not given)	7.741
CCC(=O)N1CCCC1c1csc(Nc2cnccn2)n1 (stereo not given)	122
COc1cc(O)ccc1CN1CCN(C2CCc3ccccc3C2)CC1 (stereo not given)	95.73
Cc1ccc(C)c(CN2CCCn3nc(CNS(C)(=O)=O)cc3C2)c1	-10.08
CC(C)(C)OC(=O)NC(C)(C(N)=O)c1cccc(Cl)c1 (stereo not given)	178.1
COCC1CC2(CCN(Cc3ccc(OC)cc3)CC2)CN1C(C)C.O=C(O)C(F)(F)F.O=C(O)C(F)(F)F (stereo not given)	-13.29

Structure (SMILES)	Percent Effect [%]
OCCn1ncc2c1CN(CC1CCOc3ccccc3C1)C2 (stereo not given)	4.778
CC(C)CN1CC2(CCN(C(=O)C(O)c3cccc(Cl)c3)CC2)CC1=O (stereo not given)	4.909
O=C(c1ncoc1C1CC1)N1CCN(CCOc2ccccc2)CC1	94.73
CCCOc1ccc(C(=O)N2CCN3CCNC(=O)C3C2)cc1Cl (stereo not given)	-5.744
CC(=O)NC1(C(=O)N2CCC(Nc3cccnn3)CC2)CCCCC1	6.747
COCC(=O)N(C)Cc1ccc(OCc2cccs2)cc1	1.693
CC(C(=O)Nc1ccc(N2CCOCC2)nc1)n1cncn1 (stereo not given)	104.2
CS(=O)(=O)N1Cc2nc(C(=O)NCc3ccccc3)oc2C1	1.051
Fc1ccc(CCN2CCC(c3nnc(-c4cccnc4)o3)CC2)cc1	-17.22
Cn1c(CN2CCN(CC3CC3)CC2)nnc1C1CCC1	-1.801
Cc1nc(CCC(=O)NCC(N)=O)cc(C2CCNCC2)n1	128.9
COCCC1(CO)CCCN(Cc2ccncc2)C1 (stereo not given)	-9.658
Cc1ccccc1OC1CN(Cc2c(C)nc3ccccn23)C1	-115.8
CCOCC1CC2(CCN(C(=O)c3ccccc3F)CC2)CO1 (stereo not given)	-17.98
CC(=O)N1CCN(CCNS(=O)(=O)c2ccc(F)c(F)c2)CC1	114.9
CCCn1cc(C(=O)NCCc2ccc3c(c2)OCO3)c(C)n1	-4.07
O=C(CC1CCN(c2cccnn2)CC1)NCCO	94.51
CC(NC(=O)CCC(=O)c1cccs1)c1nnc2n1CCCCC2 (stereo not given)	-1.581
CCC(=O)N1CCC(c2nc(N3CCCCC3)ncc2S(C)(=O)=O)CC1	129
N#Cc1cccc(CN2CCN(Cc3cscn3)CC2)c1	-8.185
COCCN1CCC(NCc2cccc(F)c2)C1 (stereo not given)	4.631
Cc1cc(C(=O)N[C@H]2CC[C@@]3(CCC(=O)N3)CC2)no1	-22.87
CCOc1ccccc1OC1CCN(Cc2ccn(C)c(=O)c2)CC1	96.61
O=C(NCc1nc[nH]n1)c1cc(COc2cccc(C(F)(F)F)c2)[nH]n1	0.1207
CCCn1nccc1-c1nccnc1CC1CCN(C(C)=O)CC1	113
